In ChEMBL document CHEMBL4513216, “Probing the Open Global Health Chemical Diversity Library for Multistage-Active Starting Points for Next-Generation Antimalarials” (ACS Infect Dis, 2020):
In all, about 69,000 compounds went through this assay and about 8,600 (12%) showed an effect of 50% or more. This excerpt belongs to a sample that is enriched for strong results.

Tested on: Plasmodium berghei
Assay: Screen against P. berghei liver stage (PbLuc), transformed with Luciferase, at 10uM
Assay type: functional, HepG2
Details: tested at 10 uM

Structure (SMILES)	INHIBITION [%]
COc1ccc(Br)c(C(=O)NCC2CC2)c1	90.2
Cc1cc(CNS(C)(=O)=O)ccc1N(C)C	25.5
Cc1nc2c(cc1C(=O)O)CCN(Cc1ccsc1)CC2	20.4
Oc1cc(-c2nccs2)nc(C2CCN(Cc3cccs3)CC2)n1	2.55
NC(=O)Nc1cccc(C(=O)N(Cc2ccc(F)cc2)C2CC2)c1	13.5
CN(C)C(=O)CNC(=O)c1nc(C2CC2)n(-c2ccccc2Cl)n1	-20.8
Cn1cccc1C(=O)N1C[C@@H](OCc2cccnc2)[C@H]2OCCC[C@H]21	41.3
CN1CCNCC(Cc2cnc3ccccc3c2)C1 (centres undefined)	52.7
CC1=Nc2c(c(=O)[nH]n2C2CCCCC2)C(c2ccc(C(=O)O)cc2)S1 (centres undefined)	36.55
CCSc1ccc(C(C)NC(=O)CNS(C)(=O)=O)cc1 (centres undefined)	51.7
Cc1nc(C2CCCN(C(=O)CO)C2)cc(N2CCOCC2)n1 (centres undefined)	-1.53
O=C(NCCNc1ncccn1)N1CCCC1c1ccc(F)cc1 (centres undefined)	6.11
O=C(c1cscn1)N1CC[C@]2(C[C@@H](OCCN3CCCC3)CO2)C1	43.2
O=C(CCc1nnc(-c2ccccc2)o1)N1CCCC1c1ccccn1 (centres undefined)	17.8
CCS(=O)(=O)CCNC(=O)C1(c2cccc(Cl)c2)CC1	44.8
CN(CC(C)(C)C)S(=O)(=O)c1ccc(C(F)(F)F)nc1	33.7
Fc1ccc(C2(CNC3=NCCCN3)CCC2)cc1	-20.3
N#Cc1c(F)cccc1N1CCC(NS(=O)(=O)c2cccs2)CC1	24
COc1ccc(C(C)NCc2c[nH]nc2C)cc1Br (centres undefined)	43.9
Cc1ccc(F)c2c1N(C(=O)Cc1c(C)nn(C)c1C)CCC2	-19.1
CCc1nc(C2CCCN(C(=O)c3ccc(Cl)cc3)C2)no1 (centres undefined)	23.4
Cc1nc(NC(=O)c2c(-n3cnnn3)sc(C)c2C)sc1C	92.5
CS(=O)(=O)Cc1nc(CN2CC=C(c3ccccc3)CC2)cs1	27.6
CO[C@@]1(C)C[C@@H](O)C12CCN(C(=O)c1ccccc1C(C)=O)CC2	40.7
CNC(=O)[C@H]1CO[C@H]2CCN(Cc3ccc4ccccc4n3)C[C@H]2C1	50
COCCNC(=O)[C@H]1CO[C@H]2CCN(Cc3cccs3)C[C@H]2C1	38.5
O=C(O)C1(n2ccc(-c3ccco3)n2)CCN(Cc2ccsc2)CC1	-14.3

Structure (SMILES)	INHIBITION [%]
Cc1ccc(C(N)=O)c(N2C[C@H]3OC(=O)N(C4CCCC4)[C@H]3C2)n1	-14.1
CCCc1noc2ncc(C(=O)N3CCCC3c3cnn(C)c3)cc12 (centres undefined)	-29.1
CC(Cn1cncn1)NC(=O)NCC(C)(C)c1ccc(F)cc1 (centres undefined)	64.5
CC(C)N(CC(C)(C)O)C(=O)NC1CC1	23.5
CC(C)n1cc(CN2CCCN(C(=O)c3ccco3)CC2)cn1	25.1
O=C1CCC2(CCN(Cc3cscn3)CC2)CN1CC1CCCO1 (centres undefined)	-23.5
O=C(c1cccc2c1OCO2)N1CCC(N2CCCC2)CC1	-17.4
Cc1cccc(CN2CCc3ncnc(C)c3CC2)n1	6.8
O=C(NCc1ccnc(C2CCCOC2)n1)c1cccs1 (centres undefined)	33.5
Cc1c(Br)cccc1C(=O)NCC1CCCNC1 (centres undefined)	42.3
c1cnn(CC2CN(c3ncnc4c3CCC4)CCO2)c1 (centres undefined)	-7.17
CC(C)N1CCC2(CCCN(C(=O)c3cncn3C)C2)CC1	23.1
CC(C)N(C(=O)Cn1c(-c2ccco2)cc2cccnc21)C(C)C	39.3
CCN(CC)S(=O)(=O)N1CCCC(c2nccn2Cc2cccnc2)C1 (centres undefined)	15.2
Cc1cn2c(n1)CCC(NS(=O)(=O)c1cc(C)sc1C)C2 (centres undefined)	61.5
O=C(CCc1cscn1)N1CCCC(n2cncn2)C1 (centres undefined)	31.8
CCc1ccc(C(=O)NC2CCN(c3ccn(C)n3)C2)o1 (centres undefined)	62.4
c1cnn(CCCO[C@@H]2CN(C3CCOCC3)[C@@H]3CCCO[C@@H]32)c1	-40.9
COc1ccccc1CNC(=O)c1[nH]ncc1Cl	46.6
O=C(NS(=O)(=O)c1cccnc1)C1CC(c2ccccc2)=NO1 (centres undefined)	28.7
Cc1noc(C)c1CN1CCc2ncc(Cn3cccn3)n2CC1	26
c1cncc(N2CCCC3(CN(Cc4cccs4)CCO3)C2)c1 (centres undefined)	63.7
COc1cc(C(=O)NC(CC(=O)O)c2cccs2)cc(Cl)c1OC (centres undefined)	18.6
CCn1cnnc1CNC(=O)N1CCC(C)CC1	-13.5
Cc1c(C(=O)N(C)c2ccccc2)cccc1N(C)S(C)(=O)=O	22.07
FC(F)(F)c1ccnc(N2CCCC(N3CCOCC3)C2)c1 (centres undefined)	40.5
COc1ccc(-n2cc(CNC(=O)c3cc[nH]n3)nn2)cc1	-120
